Test results from PubChem BioAssay (NCATS).
“And” between values parts separate entries of the source, which are not always exact repeats. Equal entries are not always repeated. Values without a mark were called inactive. Results filed as inconclusive are left out. The source made the active and inactive calls. Unless noted, the call rests on the fitted dose curve; in most records, active means well fitted curve in the direction sought with a large enough effect; inconclusive means small, poorly fitted or top-dose-only effect, or another doubt; inactive means no such curve, though single readings can be large; an effect the other way counts as inactive or inconclusive.

Legend:
[1] = molecular target: Glucocorticoid receptor (Homo sapiens) (UniProt P04150); experiment: GR-GFP Redistribution (AID 450;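 active means compounds whose dose series gives a full or clear partial fitted curve of increased nuclear translocation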; further: potency means the concentration at half of the fitted maximal effect); settings: U2OS GR-GFP nuclear translocation, laser cytometry, 2 h
Chain of Glucocorticoid receptor (Homo sapiens) (P04150 whole entry, looked up, the tested form may be a part): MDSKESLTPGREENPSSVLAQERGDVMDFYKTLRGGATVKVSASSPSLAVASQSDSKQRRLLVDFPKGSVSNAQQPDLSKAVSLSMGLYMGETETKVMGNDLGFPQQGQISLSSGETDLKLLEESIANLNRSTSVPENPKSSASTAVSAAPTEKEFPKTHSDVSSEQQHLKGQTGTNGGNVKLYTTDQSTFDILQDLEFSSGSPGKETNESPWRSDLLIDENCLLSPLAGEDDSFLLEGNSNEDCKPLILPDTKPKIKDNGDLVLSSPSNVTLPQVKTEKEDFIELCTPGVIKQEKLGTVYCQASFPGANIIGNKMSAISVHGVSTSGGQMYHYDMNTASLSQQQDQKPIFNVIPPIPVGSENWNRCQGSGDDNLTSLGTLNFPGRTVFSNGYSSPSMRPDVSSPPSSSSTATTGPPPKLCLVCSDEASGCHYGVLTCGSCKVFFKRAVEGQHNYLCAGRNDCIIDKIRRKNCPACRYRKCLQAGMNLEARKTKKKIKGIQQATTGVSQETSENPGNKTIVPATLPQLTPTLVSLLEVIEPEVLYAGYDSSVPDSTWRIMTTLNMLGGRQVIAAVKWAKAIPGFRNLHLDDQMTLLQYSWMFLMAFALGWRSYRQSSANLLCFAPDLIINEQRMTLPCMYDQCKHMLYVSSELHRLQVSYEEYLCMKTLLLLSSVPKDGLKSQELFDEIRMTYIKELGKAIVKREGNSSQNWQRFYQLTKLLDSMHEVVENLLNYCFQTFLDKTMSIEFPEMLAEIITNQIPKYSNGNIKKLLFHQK

[2] = molecular target: Glucocorticoid receptor (Homo sapiens) (UniProt P04150); experiment: GR-EFC Redistribution (AID 451; calls by dose curve; further: potency means the concentration at half of the fitted maximal effect); settings: CHO-K1 GR-EFC translocation, beta-gal luminescence, 2 h
In short: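 CHO-K1 cells stably expressing nuclear-localized β-gal enzyme acceptor and GR fused C-terminally to the enzyme donor fragment; ligand-driven nuclear translocation restores β-gal by complementation. Compounds titrated up to 46 uM final, 2 h at 37 °C; luminescence read.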

[3] = molecular target: Mitogen-activated protein kinase 10 (Mus musculus) (UniProt Q61831); experiment: JNK3 AlphaScreen Assay (AID 530; active means well fitted curve in either direction with a large enough effect, not every such curve was filed as active;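 further: kinase came from lysate of stimulated human HepG2 cells; signal reports phosphorylation of biotinylated GST-cJun 1-79 at Ser73 with 10 µM ATP; on the % scale 0 is the no-effect control and ±100 the full control effect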); settings: JNK3 lysate, c-Jun phosphorylation; series mostly up to 57.1 µM
In short: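 Inhibitors reduce antibody binding to phosphorylated biotin-cJun, lowering AlphaScreen luminescence. Lysates from HepG2 cells pre-activated by IL-1beta plus TNF-alpha supplied JNK3; compounds were titrated.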

[4] = Stat Signaling Pathway (AID 446; active means well fitted curve in either direction with a large enough effect, not every such curve was filed as active;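 further: ME-180 cervical cancer cells given 40 pM IL-6 alongside compound; SIE-controlled beta-lactamase reporter measured as 460/530 nm FRET emission ratio; on the % scale 0 is the no-effect control and ±100 the full control effect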); settings: ME-180 SIE beta-lactamase reporter, IL-6 stimulated, 5 h
In short: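 ME-180 cells carrying a SIE-driven beta-lactamase reporter are stimulated with 40 pM IL-6 for 5 h at 37C in the presence of compound. The 460/530 nm FRET substrate ratio is read after 2.5 h at RT. Data are normalised to 300 pM IL-6 and to 125 nM JAK inhibitor controls.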

[5] = Cell Viability - N2a (AID 540); settings: N2a mouse neuroblastoma cell viability; at 92.2 µM (top of the series);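 further: plate controls were DMSO alone for no effect and tamoxifen control for full effect; nearly all actives have a fitted effect of over 45% in size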
In short: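 Mouse neuroblastoma N2a cells, 1500/well, exposed to compounds 40 h at 37 °C in complete medium. Viability measured as cellular ATP by CellTiter-Glo luminescence; AC50 from Hill fits of concentration-response.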

[6] = Cell Viability - NIH 3T3 (AID 541); settings: NIH 3T3 cell viability, qHTS; activity change, negative = cytotoxicity: at 92.2 µM (top of the series); further: nearly all actives have a fitted effect of over 25% in size; further: potency means the concentration at half of the fitted maximal effect;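 on activity change, negative = cytotoxicity: plate controls were DMSO alone for no effect and tamoxifen positive control for full effect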
In short: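 Mouse NIH 3T3 fibroblasts, 1000 cells/well, rested 5 hr at 37 °C, then exposed to compound for 40 hr at 37 °C in complete medium. Viability read as intracellular ATP by CellTiter-Glo luminescence; AC50 from Hill-equation fits of concentration-response data.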

[7] = Cell Viability - H-4-II-E (AID 543); settings: H-4-II-E rat hepatoma viability; series mostly up to 92.2 µM; further: nearly all actives have a fitted effect of over 35% in size; further: potency means the concentration at half of the fitted maximal effect
In short: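 Rat hepatoma H-4-II-E cells, 1500 per well, treated 40 h at 37 °C in complete medium. Cellular ATP read by CellTiter-Glo luminescence; AC50 from Hill fits of concentration-response.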

[8] = Cell Viability - SH-SY5Y (AID 544); settings: SH-SY5Y neuroblastoma cell viability; viability change, negative = cytotoxic: at 92.2 µM (top of the series); further: nearly all actives have a fitted effect of over 55% in size; further: potency means the concentration at half of the fitted maximal effect;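 on viability change, negative = cytotoxic: 0% = DMSO alone and -100% = 100 µM tamoxifen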
In short: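 SH-SY5Y human neuroblastoma cells (1500/well) incubated 5 h, then compound-treated 40 h at 37 °C in complete medium. Viability read as intracellular ATP by CellTiter-Glo luminescence after 20 min; AC50 from Hill-equation fits of qHTS concentration-response.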

[9] = Cell Viability - Renal Proximal Tubule (AID 545); settings: renal proximal tubule cells viability; at 91.7 µM (top of the series) unless noted;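 further: 0% = DMSO only and -100% = 100 µM tamoxifen; nearly all actives have a fitted effect of over 40% in size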
In short: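 Luminescent ATP signal (CellTiter-Glo) served as the viability read-out after 40 hr compound exposure of freshly isolated rat proximal tubule cells at 37 °C. Concentration-dependent ATP loss was fitted with the Hill equation to give AC50.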

[10] = Cell Viability - HUV-EC-C (AID 542); settings: HUV-EC-C endothelial cell viability, qHTS; series mostly up to 92.2 µM; further: on the % scale 0 is the no-effect control and ±100 the full control effect; nearly all actives have a fitted effect of over 35% in size
In short: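 HUV-EC-C human vascular endothelial cells, 1000/well, exposed to compound for 40 hr at 37 °C in complete medium. Intracellular ATP was read by CellTiter-Glo luminescence. AC50 came from Hill-equation fits of concentration-response data.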

Question: What does the source list for `O=c1[nH]c2ccccc2n1C1CCN(CCCC(c2ccc(F)cc2)c2ccc(F)cc2)CC1`?
Answer: Potency [1]: > 46 µM and > 20.6 µM; Potency [2]: > 46 µM and > 20.6 µM; outcome [3]: inactive

Question: Which activity, negative = inhibition ([4]; at 7.69 µM (top of the series)) does the source give for `Oc1cccc2cccnc12` here?
Answer: -1.23%

Question: And the outcome [3]?
Answer: inactive

Question: What about the activity change, negative = cytotoxicity [5] of the same compound?
Answer: -89.1% (active)

Question: And the Potency [6]?
Answer: 12.6 µM (active) and 10 µM (active)

Question: And the Potency [7]?
Answer: 39.8 µM (active)

Question: What about the Potency [8] of the same compound?
Answer: 3.98 µM (active)

Question: And the activity change, negative = cytotoxicity [9]?
Answer: -13.9% and -16.1%

Question: What does the source list for `CCCC(C)(COC(N)=O)COC(=O)NC(C)C` (configuration not stated)?
Answer: activity, negative = inhibition ([4]; at 17.2 µM (top of the series)): 5.53%; outcome [3]: inactive; activity change, negative = cytotoxicity [5]: 4.75%; activity change, negative = cytotoxicity [6]: -2.14%; outcome [10]: inactive; Potency [7]: inactive; viability change, negative = cytotoxic [8]: 1.5%; activity change, negative = cytotoxicity [9]: 4.58%

Question: For `CCCN1CCC[C@@H]2Cc3nc(N)ncc3C[C@H]21`, which activity, negative = inhibition ([4]; at 38 µM (top of the series)) is on record?
Answer: -19.8%

Question: And the outcome [3]?
Answer: inactive

Question: With `c1ccc2c(c1)Nc1ccccc1S2` as the compound, how does the outcome [3] read?
Answer: inactive

Question: What about the activity change, negative = cytotoxicity [5] of the same compound?
Answer: -21.6%

Question: And the activity change, negative = cytotoxicity [6]?
Answer: -26.2%

Question: What about the outcome [10] of the same compound?
Answer: inactive

Question: What about the Potency [7] of the same compound?
Answer: inactive

Question: What about the viability change, negative = cytotoxic [8] of the same compound?
Answer: -26%

Question: What about the activity change, negative = cytotoxicity [9] of the same compound?
Answer: -25%

Question: For `Nc1ccncc1`, which activity, negative = inhibition ([4]; at 38 µM (top of the series)) is on record?
Answer: 18.2%

Question: What about the outcome [3] of the same compound?
Answer: inactive

Question: Which results are given for `c1ccc(C2CC2)c(OCC2=NCCN2)c1`?
Answer: activity, negative = inhibition ([4]; at 38 µM (top of the series)): -9.49%; Potency [1]: > 46 µM; Potency [2]: > 46 µM; outcome [3]: inactive

Question: Which results are given for `COC1(CS(=O)c2ccccc2)CCN(CCc2c[nH]c3ccc(F)cc23)CC1` (configuration not stated)?
Answer: Potency [1]: > 46 µM; Potency [2]: > 46 µM; outcome [3]: inactive

Question: With `Oc1ccccc1-c1ccccc1` as the compound, how does the outcome [3] read?
Answer: inactive

Question: And the activity change, negative = cytotoxicity [5]?
Answer: -8.25%

Question: And the activity change, negative = cytotoxicity [6]?
Answer: -15.3%

Question: And the outcome [10]?
Answer: inactive

Question: What about the Potency [7] of the same compound?
Answer: inactive

Question: And the viability change, negative = cytotoxic [8]?
Answer: -9.19%

Question: And the activity change, negative = cytotoxicity [9]?
Answer: -16.3% [at 91.7 µM, primary cells of rat origin]

Question: What does the source list for `CN(C)CCN(C)CCc1ccc(Cl)c(Cl)c1`?
Answer: Potency [1]: > 46 µM; Potency [2]: > 46 µM; outcome [3]: inactive

Question: With `C=C(C)[C@H]1Cc2c(ccc3c2O[C@@H]2COc4cc(OC)c(OC)cc4[C@@H]2C3=O)O1` as the compound, how does the Potency [1] read?
Answer: > 46 µM

Question: What about the Potency [2] of the same compound?
Answer: > 46 µM

Question: With `Cc1ccc(S(=O)(=O)N[C@@H](CCCCN)C(=O)CCl)cc1` as the compound, how does the activity, negative = inhibition ([4]; at 38 µM (top of the series)) read?
Answer: -67% (active)

Question: And the Potency [1]?
Answer: > 46 µM

Question: What about the Potency [2] of the same compound?
Answer: > 46 µM

Question: And the outcome [3]?
Answer: inactive

Question: With `NP(N)(=O)NC(=O)c1ccc(F)cc1` as the compound, how does the Potency [1] read?
Answer: > 46 µM

Question: What about the Potency [2] of the same compound?
Answer: > 46 µM

Question: And the outcome [3]?
Answer: inactive

Question: With `CCOP(=S)(OCC)Oc1cc(C)nc(C(C)C)n1` as the compound, how does the outcome [3] read?
Answer: inactive

Question: What about the activity change, negative = cytotoxicity [5] of the same compound?
Answer: -3.66%

Question: What about the activity change, negative = cytotoxicity [6] of the same compound?
Answer: -10%

Question: And the outcome [10]?
Answer: inactive

Question: What about the Potency [7] of the same compound?
Answer: inactive

Question: What about the viability change, negative = cytotoxic [8] of the same compound?
Answer: -9.46%

Question: What about the activity change, negative = cytotoxicity [9] of the same compound?
Answer: -3.55%

Question: What does the source list for `N[C@@H]1C[C@H]1c1ccccc1`?
Answer: activity, negative = inhibition ([4]; at 38 µM (top of the series)): 20.3%; outcome [3]: inactive

Question: For `N[C@@H](Cc1ccc(N(CCCl)CCCl)cc1)C(=O)O`, which outcome [3] is on record?
Answer: inactive

Question: What about the activity change, negative = cytotoxicity [5] of the same compound?
Answer: -94.8% (active)

Question: What about the activity change, negative = cytotoxicity [6] of the same compound?
Answer: -113% (active)

Question: And the Potency [7]?
Answer: 50.1 µM (active)

Question: What about the Potency [8] of the same compound?
Answer: 0.251 µM (active)

Question: And the activity change, negative = cytotoxicity [9]?
Answer: -104% (active)

Question: What does the source list for `C#CCN(C)[C@H](C)Cc1ccccc1`?
Answer: Potency [1]: > 46 µM; Potency [2]: > 46 µM; outcome [3]: inactive

Question: Which results are given for `NN=C(N)N`?
Answer: activity, negative = inhibition ([4]; at 38 µM (top of the series)): 13% and 15.8%; outcome [3]: inactive

Question: Which outcome [3] does the source give for `OCCOc1ccccc1` here?
Answer: inactive

Question: What about the activity change, negative = cytotoxicity [5] of the same compound?
Answer: -13.3%

Question: And the activity change, negative = cytotoxicity [6]?
Answer: -18.9%

Question: What about the outcome [10] of the same compound?
Answer: inactive

Question: And the Potency [7]?
Answer: inactive

Question: And the viability change, negative = cytotoxic [8]?
Answer: -18.2%

Question: What about the activity change, negative = cytotoxicity [9] of the same compound?
Answer: -6.83%

Question: Which outcome [3] does the source give for `Oc1ccc(Cl)cc1Cc1ccccc1` here?
Answer: inactive

Question: What about the activity change, negative = cytotoxicity [6] of the same compound?
Answer: -0.588%

Question: What about the outcome [10] of the same compound?
Answer: inactive

Question: And the Potency [7]?
Answer: inactive

Question: What about the activity change, negative = cytotoxicity [9] of the same compound?
Answer: -8.93%
